Data reported in PubChem BioAssay AID624330 (Southern Research Specialized Biocontainment Screening …, 2012).
The campaign covered roughly 340,000 compounds. About 2,100 (0.62%) were called active.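 Rule for the calls: active = first-screen hits whose inhibition reached a set limit at any dose in the follow-up dose series; inconclusive = inhibition above the set first-screen limit but never retested; inactive = the rest.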 A selection follows. Results with a measured potency or affinity are listed apart.

biological target: Rac GTPase-activating protein 1 (Homo sapiens) (UniProt Q9H0H5); experiment: MgcRacGAP GTPase-activating activity inhibitors, confirmation, biochemical, ADP Hunter fluorescence, primary and confirmatory (AID 624330); conditions: MgcRacGAP-stimulated Rac1 GTP hydrolysis, at 30 µM, hits give high values, GST-tagged Rac1 F28L mutant substrate;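 note: fluorescence reports GDP produced by GAP-driven GTP hydrolysis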
Sequence (Q9H0H5 whole entry, looked up): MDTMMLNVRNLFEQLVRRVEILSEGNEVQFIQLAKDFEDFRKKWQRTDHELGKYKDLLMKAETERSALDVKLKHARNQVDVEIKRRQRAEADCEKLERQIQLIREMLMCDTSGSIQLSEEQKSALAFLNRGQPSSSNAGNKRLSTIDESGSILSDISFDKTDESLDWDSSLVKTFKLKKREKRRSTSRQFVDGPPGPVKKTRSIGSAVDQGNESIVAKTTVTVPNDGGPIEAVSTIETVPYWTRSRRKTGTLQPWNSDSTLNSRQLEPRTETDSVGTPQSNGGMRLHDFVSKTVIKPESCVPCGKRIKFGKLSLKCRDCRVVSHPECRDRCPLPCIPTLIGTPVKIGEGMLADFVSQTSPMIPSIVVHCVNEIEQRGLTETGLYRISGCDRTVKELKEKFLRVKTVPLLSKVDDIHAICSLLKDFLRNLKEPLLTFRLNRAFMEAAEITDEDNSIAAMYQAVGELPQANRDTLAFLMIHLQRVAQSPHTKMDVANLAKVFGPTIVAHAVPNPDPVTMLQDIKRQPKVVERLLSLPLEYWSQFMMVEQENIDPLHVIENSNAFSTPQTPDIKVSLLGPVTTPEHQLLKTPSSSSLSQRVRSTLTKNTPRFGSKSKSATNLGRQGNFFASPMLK

inhibition, inactive:
O=S(=O)(c1ccc(-c2csc(=Nc3ccccc3)n2CCCN2CCOCC2)cc1)N1CCOCC1 3.34%
CCCCCCCNC(=O)C1(CC2CC(c3ccc(Cl)cc3)=NO2)CCN(C(=O)Cc2ccc(F)cc2)CC1 (stereo not given) 4.28%
Fc1ccc(CN2CCCN(Cc3nc(-c4ccc5c(c4)OCO5)no3)CC2)cc1 7.98%
CCCC(=O)Nc1ccc(C(=O)COC(=O)C2CC2)cc1 6.42%
Cc1cc(C)c(C(=O)N2CCCC(CNC(=O)C3(c4ccc(Cl)cc4)CC3)C2)c(=O)[nH]1 (stereo not given) 6.3%
CNC(=O)c1ccc(CN(C)C(=O)c2cccc(S(=O)(=O)N3CCc4ccccc4C3)c2)cc1 15.5%
O=C(N/N=C/c1ccncc1)c1ccc(-n2cccc2)cc1 -9.21%
COc1ccc(/C=N/NC(=O)c2cc3cc(OC)c(OC)cc3[nH]2)cc1 10.7%
COc1ccc(/C=N/NC(=O)c2ccc(C)cc2)cc1CN1CCN(c2ccc(F)cc2)CC1 11.1%
O=C(N/N=C/c1ccc(F)cc1)c1cc[n+]([O-])cc1 2.39%
COc1ccc(/C=N\NC(=O)c2cc(O)c(O)c(O)c2)cc1CN1CCN(c2ccc(F)cc2)CC1 -36.7%
COc1ccc2[nH]c(C(=O)N/N=C/c3ccc(OC)c(O)c3)cc2c1 26.2%
COc1cc(C(=O)N/N=C/c2ccc3c(c2)c2ccccc2n3C)ccc1O 22.2%
COc1cc(/C=N/NC(=O)c2cc[n+]([O-])cc2)cc(OC)c1OC 7.29%
Cc1onc(-c2c(Cl)cccc2Cl)c1C(=O)N(C)Cc1ccccc1 12.4%
CC(=O)N1CCN(c2ccc(NC(=O)c3ccco3)cc2Cl)CC1 8.65%
Cc1sc2nc(SCC(=O)N3CCN(CCO)CC3)n(-c3ccccc3)c(=O)c2c1C 6.94%
CCC(Oc1cc(Cl)ccc1Cl)C(=O)NN1C(=O)C2C3CCC(C3=C(C)C)C2C1=O (stereo not given) 4.3%
CCCCCCN1C[C@H](n2cc(COC(=O)c3ccccc3)nn2)[C@@H](O)C[C@@H]1c1ccc(C)cc1 2.5%
O=C(Nc1ccc(Cl)cc1)N[C@@H]1c2c(ccc3ccccc23)OC[C@@H]1CO -2.15%
COC(=O)c1c(-c2ccccc2)csc1NC1=NS(=O)(=O)c2ccccc21 -0.52%
COc1ccc(/C=N/NC(=O)C(=O)Nc2ccccn2)cc1OC 13.3%
C=CCOc1ccc(/C=N/NC(=O)C(=O)Nc2ccccn2)cc1OC -2.52%
COc1ccccc1/C=N/NC(=O)c1cccc(NC(=O)c2ccccc2C)c1 6.03%
COc1ccc(/C=N/NC(=O)c2[nH]nc3c2CCc2ccccc2-3)cc1OC 11.3%
COc1ccc(OC)c(/C=N/NC(=O)c2[nH]nc3c2CCc2ccccc2-3)c1 -0.52%
COc1cc(/C=N/NC(=O)c2cccc(NC(=O)c3ccccc3Cl)c2)ccc1O 28.3%
COc1cc(OC)c(OC)cc1/C=N/NC(=O)c1ccc(CSc2nc(C)cc(C)n2)cc1 8.78%
COc1ccc(/C=N/NC(=O)c2ccc(CSc3nc(C)cc(C)n3)cc2)c(OC)c1OC 5.29%
C[C@@H]1CN([C@@H](C)CO)C(=O)CCCn2cc(nn2)CO[C@H]1CN(C)S(=O)(=O)c1ccc(Oc2ccccc2)nc1 15.5%
C[C@@]12C(=O)Nc3cc(Cl)ccc3C(=O)N1[C@H]1c3cc(Br)ccc3OC[C@@H]1[C@@H]2c1ccccc1 11.9%
O=C(c1cc2nc(-c3ccc(F)cc3)cc(C(F)(F)F)n2n1)N1CCOCC1 10.3%
CCN1C(=O)[C@H]2[C@H]3CN=C(SCc4ccc(C(=O)OC)cc4)N3[C@@](CC)(C(=O)OC)[C@H]2C1=O 6.61%
O=C(Nc1ccc2nc(-c3cccnc3)[nH]c2c1)c1ccccc1F 5.15%
O=C(O)C1CC(c2ccc(F)cc2)=NO1 (stereo not given) 1.2%
CC(C)[C@H](NC(=O)OCc1ccccc1)C(=O)OCC(=O)NC1CCCCC1 10.6%
Cc1nonc1CN(C)C(=O)CC1C(=O)NCCN1Cc1ccccc1F (stereo not given) 2.81%
Cc1ccc(OCCn2cc(/C=N/NC(=O)c3ccncc3)c3ccccc32)cc1 -10.1%
COc1cc(/C=C/C(=O)CC(=O)/C=C/c2ccc(O)c(OC)c2)ccc1O 27.8%
CCN(CC)c1ccc(/C=N/NC(=O)c2c[nH]c3ccccc23)cc1 30.9%
CC(/C=C/c1ccc(O)cc1)=NNc1ccccc1 31.4%
COc1ccc(/C=N/Nc2ccc(C(=O)O)cc2)cc1OC 12.8%
COc1cc(/C=N/Nc2ccc(C(=O)O)cc2)cc(OC)c1OC -9.42%
COc1ccc(OCCn2cc(/C=N/NC(=O)c3ccncc3)c3ccccc32)cc1 4.18%
CCN(CC)c1ccc(/C=N\NC(=O)c2cccc3cc[nH]c23)cc1 21.1%
CN(C(=O)c1cccc(NC(=O)Cc2ccc(NC(=O)C3CCCN(S(=O)(=O)c4cccc([N+](=O)[O-])c4)C3)cc2)c1)C1CCCCC1 (stereo not given) 3.08%
O=C(COc1ccc(Cl)cc1)NCc1nnc(SCC(=O)N2CCCc3ccccc32)o1 2.68%
COc1ccc(-c2nnc(NC(=O)Cc3ccccc3)o2)cc1 7.81%
COc1ccc(CN2CCOCCOCCOCC2)cc1 0.62%
C=CCn1c(=O)c2ccccc2n2c(SCC(=O)NCCc3ccccc3)nnc12 6.1%
CC(C)n1nc(C(=O)NCCc2ccc(S(N)(=O)=O)cc2)c2ccccc2c1=O 0.38%
COc1ccc(CN2C(=O)c3ccccc3C2=O)cc1C(=O)OCC(=O)NC1CCCCC1 7.94%
c1ccc2cc(CNCc3cccc4ccccc34)ccc2c1 13%
O=C(COC(=O)CN1CCSC1=O)Nc1ccc(F)cc1Cl 2.57%
O=C(NCC1COc2ccccc2O1)c1ccc(NC(=O)C2CCCO2)cc1 (stereo not given) 10.6%
Cc1nnc(NC(=O)CCn2c(=O)oc3ccccc32)s1 4.88%
C=CCSc1ncccc1C(=O)NCCc1ccc(Cl)cc1 10.4%
COc1ccc(/C=N/NC(=O)C2(O)c3ccccc3-c3ccccc32)cc1 6.06%
O=C(N/N=C/c1ccccc1O)C1(O)c2ccccc2-c2ccccc21 8.51%
COc1ccccc1N(CC(=O)Nc1ccc(Cc2ccncc2)cc1)S(=O)(=O)c1ccccc1 0.87%
COc1ccc(C(=O)Nc2ccc3c(c2)n(C)c(=O)n3C)cc1OC 3.94%
O=S(=O)(Cc1ccccc1)N1CCN(C2Cc3ccccc3C2)CC1 9.97%
CCS(=O)(=O)N1CCN(C2Cc3ccccc3C2)CC1 13.9%
CC1CCC(N2CCN(S(=O)(=O)Cc3ccccc3)CC2)CC1 (stereo not given) 7.86%
CCS(=O)(=O)N1CCN(C2CCC(C)CC2)CC1 (stereo not given) 17.9%
Nc1cc2c(cc1Br)-c1ccccc1C2=NO 7.06%
COc1ccc(-c2nn(-c3ccccc3)cc2/C=N/Nc2ccc(Cl)c(C(=O)O)c2)cc1OC 13.5%
N#Cc1c(-c2ccccc2)nc(N2CCN(Cc3ccccc3)CC2)[nH]c1=O 0.49%
O=C(/C=C/c1cn(-c2ccccc2)nc1-c1cccnc1)NCCN1CCOCC1 11.7%
O=C(O)c1cc2ccc(O)cc2oc1=O 4.89%
O=c1oc2cc(O)ccc2cc1-c1ccccc1 15.9%
O=C(CCCc1nc2ccccc2s1)NC(c1ccccc1)c1ccccc1 6.29%
O=C(CN1N=C(c2ccccc2)CCC1=O)NCc1ccccc1 6.27%
COc1cc(CN(C)C(=O)C(=O)c2c[nH]c3ccccc23)ccc1O 8.17%
O=C(c1cc(-c2ccc(Cl)c(Cl)c2)on1)N1CCN(c2ccccc2)CC1 4.94%
COc1cc(NC(=O)c2cccs2)c(OC)cc1NC(=O)c1cccs1 4.2%
COc1ccc(NC(=O)c2cccs2)cc1 8.32%
COc1ccccc1NC(=O)c1cccs1 0.52%
COc1ccc(NC(=O)c2ccc(NC(=O)c3cccs3)cc2)cc1 2.51%
O=C(c1ccco1)N1CCc2ccccc21 3.81%
COCC(C)n1c(C)cc(C(=O)CSc2ncccn2)c1C (stereo not given) 8%
CN(CC1COc2ccccc2O1)C(=O)Cn1cc(C(F)(F)F)ccc1=O (stereo not given) 0.56%
CCCCN(C)C(=O)C1CCN(CCCc2ccccc2)CC1 21.2%
CCN(CC)C(=O)C1CCN(Cc2cccc(OCc3ccccc3)c2)CC1 19.6%
NC(=O)C1CCN(Cc2cccc(OCc3ccccc3)c2)CC1 21.4%
CCN(CC)C(=O)C1CCN(Cc2ccc(OCc3ccccc3)cc2)CC1 15.5%
NC(=O)C1CCN(Cc2ccc(OCc3ccccc3)cc2)CC1 21.3%
CCCCN(C)C(=O)C1CCN(Cc2cccnc2)CC1 27.6%
CCc1c(O)nc(SCC(=O)N2CCOCC2)n(-c2ccccc2)c1=O 9.22%
Cc1cc(NC(=O)COC(=O)CNC(=O)c2cccs2)c([N+](=O)[O-])cc1C 10.5%
